Measurements published in PubChem BioAssay AID1458 (National Center for Advancing Translational Sciences (NCATS), 2008).
“And” between values parts separate entries of the source, which are not always exact repeats. Identical values can stand only once. The campaign covered roughly 210,000 compounds. About 5,900 (2.8%) were called active. Not shown: some 5% with an inconclusive outcome. The call rests on the fitted dose curve; in most records, active means well fitted activation curve with a large enough effect; inconclusive means small, poorly fitted or top-dose-only effect; inactive means no such curve, though single readings can be large or run the other way. Only a selection was taken, and actives are over-represented in it overall.

Test: qHTS Assay for Enhancers of SMN2 Splice Variant Expression; further: nearly all actives have a fitted effect of over 55% in size; on activity change, positive = activation: % of control where 0% means no effect
Settings: HEK293 SMN2-luciferase splicing reporter, luminescence, 30-36 h; series mostly up to 46.1 µM; activity change, positive = activation: at the top concentration
In short: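 HEK293 cells carry an SMN2 […]–luciferase reporter in which exon 7 inclusion puts luciferase in frame. Cells were plated 10-12 h before compound addition, then incubated 30-36 h at 37C. ONE-Glo luminescence was read; sodium butyrate at 4.5 mM final served as control.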
Potency means the concentration at half of the fitted maximal effect.

Structure (SMILES) | activity change, positive = activation | Potency
COC(=O)c1c(NC(=O)c2ccc(Cl)c(Cl)c2)sc2c1CCCC2 | -7.09% (inactive) | –
CCCCSc1nnc(-c2ccc(C)cc2)o1 | – | 11.2 µM (active)
CCc1c(C)sc(NC(=O)/C=C/c2ccc3c(c2)OCO3)c1C(=O)OC | -23.9% (inactive) | –
CCCSc1ncc(Cl)c(C(=O)Nc2sc3c(c2C(=O)NCCOC)CCCC3)n1 | -0.192% (inactive) | –
CCn1c(SCc2ccccc2)nc2c(c1=O)SCC2 | -18.9% (inactive) | –
CCOC(=O)C1CCCN(CC(=O)Nc2cc(C)c3c(=O)oc4ccccc4c3n2)C1 (configuration not stated) | -14.2% (inactive) | –
Cc1ccc(SCC(=O)Nc2ncc(C)s2)cc1 | -10.3% (inactive) | –
O=C(Nc1ccc2c(c1)OCCO2)C(c1ccc(F)cc1)N1CCCCC1 (configuration not stated) | -13.3% (inactive) | –
CCOc1ccc(OCC)c(NC(=O)CN(c2ccc(C)cc2)S(=O)(=O)c2c(C)n[nH]c2C)c1 | -8.29% (inactive) | –
Cc1ccc2oc(=O)c3cnn(CC(=O)NCc4ccccc4Cl)c3c2c1 | -0.578% (inactive) | –
COc1c(C)c2c(c(O)c1C/C=C(\C)CCC(=O)O)C(=O)OC2 | – | 501 nM (active) and 631 nM (active) and 398 nM (active)
COc1ccc(C(=O)Nc2sc(C)c(C)c2CN2CCOCC2)cc1 | – | 12.6 µM (active)
Clc1ccc2nc(CSc3ccccc3)cn2c1 | – | 3.16 µM (active)
Cc1ccc2nc(-c3ccc(NC(=O)CN(C)S(=O)(=O)c4ccccc4)cc3)sc2c1 | – | 1 µM (active)
CC(C)(C)c1cnnn1-c1ccc([N+](=O)[O-])cc1 | 3.09% (inactive) | –
CC(=O)c1c(C)[nH]c(C(=O)NCc2ccc(C)cc2)c1C | -0.462% (inactive) | –
CC(C)=CCN1CCC2(CCc3ccccc32)CC1 | -7.89% (inactive) | –
CCN(CC)C(=O)CSc1ncnc2c1cnn2-c1ccccc1 | 27.2% (inactive) | –
Cc1cccc(NC(=O)c2ccccc2NC(=O)C(C)(C)C)n1 | -6.31% (inactive) | –
CC1CCN(S(=O)(=O)c2ccc3c(c2)N(CC(=O)NCc2ccccc2Cl)C(=O)CO3)CC1 | 27% (inactive) | –
COc1ccc(Cn2c(=O)n(-c3ccccc3C)c(=O)c3c4c(sc32)CN(C(C)=O)CC4)cc1 | 8.31% (inactive) | –
COc1cc(CCC(=O)OCC(=O)Nc2cccc(S(N)(=O)=O)c2)cc(OC)c1OC | -9.52% (inactive) | –

Structure (SMILES) | activity change, positive = activation | Potency
COc1ccccc1OCc1nc2ccccc2s1 | – | 3.16 µM (active)
COc1ccc(S(=O)(=O)c2c(Nc3cccc(Cl)c3)sc(C(=O)c3ccccc3)c2N)cc1 | -25.5% (inactive) | –
COc1ccc(OC)c(N=Cc2c(O)[nH]c3ccccc23)c1 | -11.7% (inactive) | –
Cc1c(NC(=O)Nc2ccc(F)c(Cl)c2)c(=O)n(-c2ccccc2)n1C | -4.12% (inactive) | –
COc1ccc(Oc2coc3cc(OC(=O)c4cncc(Br)c4)ccc3c2=O)cc1 | -2.3% (inactive) | –
CCOC(=O)c1c(NC(=O)c2ccc(N3CCOCC3)c([N+](=O)[O-])c2)sc(C)c1C | -0.319% (inactive) | –
Cc1nn(-c2ccc([N+](=O)[O-])cc2)c(N)c1-c1ccccc1 | – | 10 µM (active)
COc1ccc(-n2c(SCC(N)=O)nc3c(oc4ccccc43)c2=O)cc1 | -12.5% (inactive) | –
Cc1cc(N2CCCC2)n2nc(C)c(-c3ccccc3)c2n1 | – | 11.2 µM (active)
COc1ccc(Nc2nc(-c3ccccc3)cs2)cc1 | – | 10 µM (active)
COC(=O)c1ccc(CSc2ccc3nnc(-c4ccccc4)n3n2)o1 | 23.6% (inactive) | –
COc1ccc(-n2nc(C(=O)NCCc3ccc(Cl)cc3)c3c4ccccc4n(C)c3c2=O)cc1Cl | -6.22% (inactive) | –
COc1ccc(-c2c3c(=O)n(C)c(=O)n(C)c3c3c(C)nc4ccccc4n23)cc1 | 7.52% (inactive) | –
COc1ccc(-n2c(C)nc3c(cnn3-c3ccc(F)cc3)c2=O)cc1 | -9.72% (inactive) | –
COc1ccc(OC)c(-c2csc(-c3c(N)c(C(=O)c4ccccc4)n4ccccc34)n2)c1 | -0.921% (inactive) | –
COc1ccc(-c2nc3ccccc3s2)cc1NC(=O)COc1ccccc1C | 8.11% (inactive) | –
COc1ccc(/C=C/C(=O)N2CCCC2)cc1OC | 10.2% (inactive) | –
O=C(NCCc1ccccc1)c1ccc(NC2=NC3CS(=O)(=O)CC3S2)cc1 (configuration not stated) | -12.9% (inactive) | –
CCOc1ccc2cc(C#N)c(SCC(=O)OC)nc2c1 | – | 11.2 µM (active)
O=C(NC1CC1)c1ccc(-c2ccccc2)cc1 | – | 11.2 µM (active)
Cc1nc(NC(=O)C2CCCCC2)sc1C | – | 20 µM (active)
CCn1cc(C(=O)N(C)Cc2ccccc2)c(=O)c2cc(S(=O)(=O)N3CCCCCC3)ccc21 | -2.11% (inactive) | –

Structure (SMILES) | activity change, positive = activation | Potency
CCN(CC)S(=O)(=O)c1cc(C(=O)Nc2ccccn2)ccc1C | – | 22.4 µM (active)
CCOC(=O)c1nn(-c2cccc(C)c2)cc1C(=O)c1ccccc1 | – | 10 µM (active)
O=C(NCc1ccccc1)c1cc(-c2cccc(Cl)c2)on1 | 0.862% (inactive) | –
CCNS(=O)(=O)c1cc(-c2nnc(Nc3cccc(C(F)(F)F)c3)c3ccccc23)ccc1C | -4.9% (inactive) | –
CCOc1ccccc1C(=O)NC1(C(F)(F)F)C(=O)Nc2c1c(=O)[nH]c(=O)n2-c1ccc(F)cc1 (configuration not stated) | -3.45% (inactive) | –
Cc1ccc(C(=O)Cn2cccn2)cc1 | -7.33% (inactive) | –
C/C(=N\Nc1ncc(Cl)cc1Cl)c1cccs1 | – | 11.2 µM (active)
CC(C)(C)c1ccc(C(=O)N2CCC(c3nc(-c4ccc(S(=O)(=O)N5CCCC5)cc4)no3)CC2)cc1 | -5.48% (inactive) | –
COc1ccc(-c2nc3nc(C)cc(C)n3c2Nc2c(C)cccc2C)cc1 | 6.57% (inactive) | –
C=CCN(c1ccc(C(=O)Nc2cc(C)cc(C)c2)cc1)S(C)(=O)=O | -19.8% (inactive) | –
O=C(OC1CCOC1=O)c1ccc(-c2nc3ccccc3s2)s1 (configuration not stated) | – | 12.6 µM (active)
COc1ccccc1C(=O)NCCn1cc(SCc2ccccc2Cl)c2ccccc21 | -39.6% (inactive) | –
Cc1ccc2nc(-c3ccc(O)cc3)c(Nc3ccc4c(c3)OCO4)n2c1 | -7.48% (inactive) | –
O=C(NCCCN1CCN(c2cccc(Cl)c2)CC1)c1nnc(Cc2ccc(F)cc2Cl)o1 | -27.3% (inactive) | –
Cn1c(=O)cc(OCC(=O)N2CCN(c3ccccc3)CC2)c2ccccc21 | 4.37% (inactive) | –
Cc1cc(C)cc(NC(=O)Cc2csc(C)n2)c1 | -8.87% (inactive) | –
CC(=O)c1sc(NC(=O)c2ccc(C)cc2)nc1C | – | 5.62 µM (active)
COc1ccc(Cl)cc1C(=O)NCc1cn(C)nc1C | 1.02% (inactive) | –
Cc1ccc(NC(=O)Nc2ccccc2)c(Br)c1 | – | 12.6 µM (active)
O=c1c(O)c(Br)ccc2c(Br)c(O)c(O)c(O)c12 | 7.57% (inactive) | –
COc1ccc(Cl)cc1NC(=O)Cn1c(=O)c2ccccc2n2nncc12 | -15.1% (inactive) | –
CCOc1ccc(CCNC(=O)CN(c2ccc(C)cc2)S(=O)(=O)N(C)C)cc1OCC | -27.5% (inactive) | –

Structure (SMILES) | activity change, positive = activation | Potency
Cc1ccccc1CNC(=O)Cn1c(C)c2cnn(-c3ccccc3)c(=O)c2c1C | 8.24% (inactive) | –
COc1ccc2nc(Nc3nc(-c4cc5ccccc5oc4=O)cs3)sc2c1 | 4.66% (inactive) | –
CCOc1ccccc1NC(=O)Cn1c(=O)n(-c2cccc(C)c2)c(=O)c2c1c1cc(OC)ccc1n2C | -0.773% (inactive) | –
CS(=O)(=O)c1ccc2c(c1)SC1=NC(=O)/C(=C/c3ccco3)C(=N)N12 | 9.12% (inactive) | –
Cc1ccnc(N2CCCC(C(=O)Nc3cc(F)ccc3C)C2)n1 (configuration not stated) | -27.5% (inactive) | –
COc1ccccc1-c1nnc(NC(=O)c2cccc(N3C(=O)CCC3=O)c2)o1 | 2.48% (inactive) | –
FC(F)(F)c1cc(Nc2nc3ccccc3c3nncn23)ccc1Cl | -29.6% (inactive) | –
CCOC(=O)c1c(NC(=O)CSc2cn(CCNC(=O)c3cccc(C(F)(F)F)c3)c3ccccc23)sc2c1CCC2 | 12.3% (inactive) | –
CCN(CC)S(=O)(=O)c1ccc2c(c1)N(CC(=O)NCC(C)c1ccccc1)C(=O)CO2 (configuration not stated) | 12.9% (inactive) | –
Cc1ccc(C(=O)COc2cccc(NC(=O)c3ccco3)c2)cc1 | -40.6% (inactive) | –
COc1ccccc1N=Cc1c(O)c2ccccc2oc1=O | -19.6% (inactive) | –
Cc1cc(C)cc(NC(c2nnc(-c3cccc(F)c3)o2)c2ccc(F)cc2Cl)c1 (configuration not stated) | -3.55% (inactive) | –
CCCOc1cc(C)c(S(=O)(=O)n2nnc3ccccc32)cc1C | 13.9% (inactive) | –
O=C(NCc1cccs1)c1ccc2c(c1)ncn2C1CCCC1 | -4.28% (inactive) | –
Cc1cc2c(=O)n(C)c(SCC(=O)c3cc4ccccc4o3)nc2s1 | -1.87% (inactive) | –
Cc1cc(C)nc(Nc2cc([N+](=O)[O-])ccc2C)n1 | -11.5% (inactive) | –
O=C(Nc1ccc(OC(F)(F)F)cc1)C1CCCN(S(=O)(=O)c2ccc(Br)s2)C1 (configuration not stated) | -5.28% (inactive) | –
O=C(CSc1nnc(-c2ccncc2)o1)NCc1ccc(Cl)cc1 | -0.354% (inactive) | –
Cc1ccc(-n2ncc3c(Nc4cccc(C(=O)O)c4)ncnc32)cc1 | – | 14.1 µM (active) and 11.2 µM (active)
COc1ccc(/C=C2\NC(=O)[C@@H]3Cc4ccccc4CN3C2=O)cc1 | 4.1% (inactive) | –
COc1ccc(C2=Nc3cc(C)ccc3OC2)cc1 | – | 2.82 µM (active)
Clc1ccc(Nc2nc(-c3cccs3)cs2)nc1 | – | 14.1 µM (active)

Structure (SMILES) | activity change, positive = activation | Potency
CCc1nc2nc(C)cc(Nc3ccc(F)c(Cl)c3)n2n1 | -8.09% (inactive) | –
COc1cc(Nc2nc(-c3ccc(OC)c(OC)c3)nc3ccccc23)cc(OC)c1 | -30% (inactive) | –
O=C(Nc1ccn(Cc2ccc(F)cc2)n1)c1ccncc1 | -62.6% (inactive) | –
Cc1ccc(-n2c(C)cc(C(=O)CSc3nnc4ccccn34)c2C)cc1 | – | 2.24 µM (active)
O=C(CSc1ccc(-c2cccs2)nn1)Nc1ccccc1F | -18.9% (inactive) | –
Cc1ccc(S(=O)(=O)Nc2ccccc2CNc2c(C)n(C)n(-c3ccccc3)c2=O)cc1 | -10.8% (inactive) | –
CCOc1ccc(C2C(C(=O)Nc3ccc(Cl)cc3)=C(C)Nc3nc(C(F)(F)F)nn32)cc1 (configuration not stated) | -4.78% (inactive) | –
CCC(=O)Nc1cccc(NC(=O)c2cccnc2)c1 | -15.2% (inactive) | –
COc1ccc(NC(=O)CCN2CCN(CCO)CC2)cc1 | 1.23% (inactive) | –
Cn1c(=O)c(C(=O)O)nn(-c2ccccc2)c1=O | 17.2% (inactive) | –
O=C(Cc1ccc(Cl)cc1)Nc1ccc2nn(-c3ccc(Cl)cc3)nc2c1 | 20.2% (inactive) | –
O=C(Nc1ccc2c(c1)OCO2)c1ccc(N2C(=O)c3ccccc3C2=O)cc1 | -0.0472% (inactive) | –
O=C(Nc1ccc(O)c(-c2nc3ccccc3o2)c1)c1ccc(-c2cccc(Cl)c2)o1 | -8.85% (inactive) | –
C/C=C(\C)C(=O)O[C@H]1CC(C)=C2C(=O)C=C(C)C2[C@@H]2OC(=O)[C@@](C)(OC(=O)C=C(C)C)C21 (some centres not stated) | 17.7% (inactive) | –
CCCC(=O)Nc1cccc(-c2cn3ccsc3n2)c1 | 5.02% (inactive) | –
Oc1ccccc1-c1nc(/C=C/c2ccc(F)cc2)no1 | 3.13% (inactive) | –
O=C(CSc1nnc(Nc2ccccc2)s1)Nc1cccnc1Cl | 5.82% (inactive) | –
O=C(NC(=O)N1CCOCC1)c1ccccc1 | -3.17% (inactive) | –
CCN(CC)S(=O)(=O)c1ccc(C(=O)N=c2sc3cccc(OC)c3n2C)cc1 | -4.59% (inactive) | –
